HCV inh = HCV inhibition; Potency, µM (highest dose often 41.8 µM), without a hit: at the highest dose activity change, negative = inhibition, usual class: inhibitors; Huh7.5.1 HCVcc-Cre infection, luciferase reporter, 44 h; AID 651820; hit rate 3.4% among 340,000; active = well fitted inhibition curve with a large enough effect; inconclusive = small, poorly fitted or top-dose-only effect, or another doubt; inactive = no such curve, though single readings can be large or run the other way
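Cells seeded at 1,000/well and cultured 4 h, then compounds added followed by HCVcc-Cre virus (~0.5 moi). After 44 h further culture, luciferase substrate was added, plates held 15 min at room temperature, and luminescence read for 15 sec.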
VACV mCherry inh = inhibitors of vaccinia virus infection (mCherry reporter signal); hit rate 0.63% among 310,000; Vaccinia virus mCherry reporter infection, fluorescence; Potency, µM (top dose mostly 36.5 µM), for inactives: at the highest dose activity change, negative = inhibition, actives largely listed as inhibitors; AID 720579; calls by dose curve; tested in A549 cells; also: nearly all actives have a fitted effect of over 35% in size
Vaccinia Venus = vaccinia inhibition (Venus reporter) | Vaccinia virus Venus reporter expression, fluorescence | Potency, µM (titrated, usually from 36.5 µM), inactives show at the top dose activity change, negative = inhibition, most hits filed as inhibitors | hit rate 0.46% among 330,000 | AID 720580; calls by dose curve; tested in A549 cells; also: nearly all actives have a fitted effect of over 30% in size
* marks the source's active call; other numbers are inactive results; i = inactive; ? = inconclusive; . = no result given; [ ] = remark or other dose. Compounds with a hit are over-represented: about 3.3% of the library has one in this group of screens. % is scaled to controls: 0 for no effect and ±100 for the full control effect; potency is read from the fitted curve at half-maximal effect.

SMILES | HCV inh | VACV mCherry inh | Vaccinia Venus
CCCCCCN1C[C@@H](O)[C@H](n2cc(C3CC3)nn2)C[C@@H]1c1ccccc1 | . | i | -28.0%
Nc1nc(N2CCN(C(=O)c3ccco3)CC2)nc2ccccc12 | -3.4% | . | .
CC(C)c1ccc(CN2CCN(C(=O)CSc3nnnn3C3CC3)CC2)cc1 | 5.62µM* | . | .
CCC(COC)Oc1cc(NCc2ccccc2)c2ncn(C(C)C)c2c1 (stereo not drawn) | 11.2µM* | -11.7% | ?
O=C(NNC(=S)NC(=O)c1ccccc1Cl)c1cccc([N+](=O)[O-])c1 | ? | i | -10.8%
CS(=O)(=O)Nc1cc(C(=O)N2CCNC(=O)C2)c2c(c1)ncn2CCc1ccccc1 | . | i | 0.0%
O=[N+]([O-])c1cc(Cl)ccc1N1CCN(c2ccccc2O)CC1 | -11.6% | -21.0% | -16.1%
CCc1cc(C(=O)Nc2cnn(Cc3ccc(F)cc3)c2)no1 | . | -0.1% | 6.8%
COCCN(Cc1cc2cc(C)ccc2n2nnnc12)C(=S)Nc1cccc(C)c1 | 11.2µM* | . | .
COc1cccc(NC(=O)C(=O)NCC2CCCN2S(=O)(=O)c2ccccc2)c1 (stereo not drawn) | 11.2µM* | i | -16.3%
C[C@H]1O[C@@H](OC2CC[C@]3(C=O)[C@H]4CC[C@]5(C)[C@@H](C6=CC(=O)OC6)CC[C@]5(O)[C@@H]4CC[C@]3(O)C2)CC2OC(C)(C)OC21 (stereo partly drawn) | 1µM* | ? | 0.282µM*
Cc1cc(C)cc(NC(=O)CSc2nc(-c3cccc(Cl)c3)nc3c2Cc2c(CO)cnc(C)c2O3)c1 | . | -8.4% | -8.7%
O=C(Nc1ccc(Cl)cc1)Nc1nnc(CSCc2ccc(Cl)cc2)s1 | 5.01µM* | . | .
COc1cc2c(cc1OC)C(c1ccc(Cl)cc1)=NCC2 | -6.5% | . | .
O=C(Nc1ccc2nn(-c3ccccc3)nc2c1)c1ccc2c(c1)OCCO2 | 7.08µM* | . | -28.9%
COCc1ccc(CN2CCOc3ccc(C4=CCCCC4)cc3C2)o1 | . | -6.9% | 1.1%
O=C(Nc1ccc2c(c1)OCO2)Nc1ccc2c(c1)OCO2 | -1.8% | . | .
CC(C)[C@H](CO)N(Cc1cccc(F)c1)c1nc(Nc2cccc(Cl)c2)c2ncn(C(C)C)c2n1 | ? | i | -21.9%
COc1cccc(C(=O)c2sc(NC(C)C)nc2N)c1 | ? | . | 7.08µM*
CCCC(C)NC(=O)CN1C(=O)NC2(CCc3ccccc32)C1=O (stereo not drawn) | -7.6% | . | .
CCOc1ccc(C(=O)c2cn(CC(=O)Nc3ccc(OC)cc3)c3cc4c(cc3c2=O)OCCO4)cc1 | . | -6.6% | 2.8%
CC(=O)c1ccc(NC(=O)c2ccc3c(c2)N(Cc2cccc(Cl)c2)C(=O)c2ccccc2S3(=O)=O)cc1 | . | -13.2% | -3.2%
Oc1c(C(c2ccccc2)N2CCc3ccccc3C2)sc2ncnn12 (stereo not drawn) | ? | -1.8% | -0.2%
Cc1ccc2c(c1)N(C(=O)CCC(=O)N1CCN(c3ccccc3)CC1)CCO2 | -11.2% | 4.4% | 13.6%
COc1cc(/C=N/NC(=O)Cc2csc(N3CCOCC3)n2)cc(OC)c1O | 7.4% | . | .
SMILES | HCV inh | VACV mCherry inh | Vaccinia Venus
Cc1ccc(C(=O)Nc2ccc(C)c(S(=O)(=O)Nc3ccccc3Cl)c2)s1 | 10µM* | -24.4% | -26.1%
Cc1cc(Nc2cccc(C(F)(F)F)c2)n2nc(C)nc2n1 | 1.1% | . | 10µM*
CCc1cccc(Nc2cc(C)nc3nc(C)nn23)c1 | 12.2% | . | .
O=C(c1ccco1)N1CCN(/C=C2\Nc3ccccc3C(=O)N2c2ccc(F)cc2)CC1 | . | -12.0% | -4.2%
COC(=O)c1cc(NC(=O)c2cc(-c3ccc(Cl)cc3)oc2C(F)(F)F)ccc1N1CCOCC1 | ? | -21.1% | -13.6%
CCCCN(CCCN)c1ccc(Br)cn1 | . | -1.2% | -21.2%
CCOC(=O)c1cc(-c2ccccc2)sc1NC(=O)CN1C(=O)NC(CC)(c2ccccc2)C1=O (stereo not drawn) | -15.8% | . | .
COc1cc2c(cc1OC)C(c1oc(-c3ccc(-c4cc(Cl)ccc4Cl)o3)cc1C)=NCC2 | . | -14.2% | -14.2%
C=CCNC(=O)Cc1c(OC)ccc2cc(Br)ccc12 | 10µM* | -21.4% | -24.9%
COC(=O)c1sc(NC(=S)NC(=O)c2cccc(Br)c2)nc1C | -5.8% | . | .
Cc1c(C)n(Cc2ccccc2)c2ccc(C(=O)OCCCN(C)C)cc12 | ? | -7.7% | -20.1%

From PubChem
